CF NFkB block = inhibitors of PAF-induced NF-kB signaling, primary screen, cell-based, GFP fluorescence, uHTS | KKLEB NF-kB-GFP reporter, GFP fluorescence overnight | inhibition, % at 5 µM | 0.86% of 360,000 active | AID 588850, 2011;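 active means at least 50% inhibition at 5 µM, scaled per plate between neutral and stimulator controls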;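 further: PAF is a Pseudomonas aeruginosa culture filtrate used as stimulus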
HIF-2a block = HIF-2a reporter inhibitors, primary screen, luminescence, 786-0 RCC cells | inhibition, % at 18.8 µM | 0.72% of 360,000 active | 786-0 RCC cells HIF-2a reporter, luciferase luminescence, overnight;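 active means inhibition of the luminescence signal of 40% or more relative to plate controls, in a single-dose primary screen at 18.75 µM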
MITF TRPM1 inh = inhibitors of MITF-dependent TRPM1 promoter reporter, primary screen, cell-based, SK-MEL-5, single point, luciferase. SK-MEL-5 TRPM1 promoter luciferase, 24 h. inhibition, % at 12.5 µM. 0.83% of 330,000 active;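 active means mean inhibition across replicates of 60% or more, whatever share of single replicates reaches that level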
ABHD5-PLIN5 inh = ABHD5-PLIN5 interaction inhibitors, primary screen, cell lysate, split luciferase complementation, luminescence. inhibition, % at 4 µM. Perilipin-5 (Homo sapiens) + 1-acylglycerol-3-phosphate O-acyltransferase ABHD5 (Homo …. Split G. princeps luciferase complementation, 4 h. AID 602281, 2012. 0.78% of 360,000 active;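 active means inhibition above the mean inhibition across every tested compound plus 3 SD, cut at about 22% in these data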
KKLEB tox = cytotoxicity in KKLEB CF airway cells, primary screen, cytotoxicity control for CF NF-kB inhibitor project, cell-based, uHTS, fluorescence assay plates. KKLEB CF airway cells viability, ATPlite luminescence, overnight; stronger effect = lower value; cells stimulated with P. aeruginosa culture filtrate. activity change (cytotoxicity), % at 5 µM. 0.36% of 360,000 active;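 active means corrected activity change at or below -50% at 5 µM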
Peg3 promoter = Peg3 promoter-driven luciferase inhibitors, primary screen, cell-based, HeLa, luciferase luminescence | HeLa PEG-Prom luciferase reporter, overnight | inhibition, % at 20 µM | 1.7% of 360,000 active;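 active means inhibition of at least 50% at 20 µM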
ABHD5 PLIN5 conf = ABHD5-PLIN5 interaction inhibitors, confirmation, biochemical, luminescence; 67% of 2,200 active; inhibition, % at 4 µM; shares compounds with ABHD5-PLIN5 inh; AID 651612, 2012; in the data active means inhibition above about 23%
HNF4 counter = HNF4 dimerization inhibitors, counter-screen for ABHD5-PLIN5 interaction inhibitor project, biochemical, split-luciferase complementation, luminescence | 77% of 2,200 active | shares compounds with ABHD5-PLIN5 inh | AID 651674, 2012 | inhibition, % at 4 µM;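 active means mean inhibition across replicate wells exceeding the computed hit threshold, cut at about 13% in these data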;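 further: light from luciferase halves that rejoin when HNF4 fusion proteins dimerize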
Target sequence (P41235 whole entry, looked up, the tested form may be a part): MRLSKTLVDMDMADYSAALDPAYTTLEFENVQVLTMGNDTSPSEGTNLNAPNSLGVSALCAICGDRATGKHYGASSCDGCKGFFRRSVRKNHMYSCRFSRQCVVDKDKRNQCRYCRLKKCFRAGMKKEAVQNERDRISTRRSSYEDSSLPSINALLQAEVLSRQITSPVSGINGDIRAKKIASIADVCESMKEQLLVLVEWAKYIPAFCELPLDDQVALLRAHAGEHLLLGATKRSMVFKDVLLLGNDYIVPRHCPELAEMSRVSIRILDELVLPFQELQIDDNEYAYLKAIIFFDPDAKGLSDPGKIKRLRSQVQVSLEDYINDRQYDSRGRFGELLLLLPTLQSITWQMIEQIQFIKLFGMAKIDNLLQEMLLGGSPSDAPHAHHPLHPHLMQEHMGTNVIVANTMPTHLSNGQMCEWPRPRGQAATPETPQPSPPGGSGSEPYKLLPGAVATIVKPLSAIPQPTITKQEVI
Hits are given with their value; – = inactive; · = not tested or not shown. This is a sample that favours compounds with a hit; in the whole collection about 3% have one here.

SMILES	CF NFkB block	HIF-2a block	MITF TRPM1 inh	ABHD5-PLIN5 inh	KKLEB tox	Peg3 promoter	ABHD5 PLIN5 conf	HNF4 counter
CCn1nccc1C(=O)Nc1ccc(C(=O)OC(C)C)cc1	–	–	–	–	–	–	·	·
O=C(/C=C/c1ccc(Br)cc1)c1ccco1	–	–	–	79.2	–	90.2	98.8	98.7
Cc1cc(C)c2nc(N(CCCN(C)C)C(=O)c3ccc4c(c3)OCCO4)sc2c1	–	–	–	26.8	–	97.7	–	–
CN(C)C(=O)CCc1ccc2c3c([nH]c2c1)[C@]1(CCC2CCCC2)[C@@H](C(=O)N2CCOCC2)C[C@H](CC(=O)NCC24CC5CC(CC(C5)C2)C4)C(=O)N1CC3	–	–	–	–	–	–	·	·
COc1cc(C2Oc3ccccc3C=C2[N+](=O)[O-])cc(OC)c1OC (stereo not given)	–	–	·	40	–	52	95	94
CC(=O)OCC1=C(C(=O)O)N2C(=O)C(NC(=O)c3ccc(F)cc3)C2SC1 (stereo not given)	–	–	–	29.8	–	–	–	28.1
CC(=O)N1c2ccccc2NC2=C(C(=O)CCC2)C1c1ccco1 (stereo not given)	–	–	–	30	–	–	–	37
Cc1ccc(Cn2cc(CN(C)C3CN(Cc4cn(Cc5ccc(C)cc5)nn4)S(=O)(=O)C3)nn2)cc1 (stereo not given)	·	–	·	–	·	·	·	·
COc1cc(/C=C/C(=O)N2CCOCC2)ccc1OCc1ccccc1	–	–	–	–	–	–	·	·
O=C(O)CCc1ccc(-c2ccccc2)o1	–	–	–	38	–	–	24	48
CCOC(=O)C(NC(=O)c1ccccc1Cl)(Nc1sc2c(c1C(N)=O)CCC2)C(F)(F)F (stereo not given)	–	–	–	24	–	–	23	27
CC1CCCC(C)N1C(=O)COC(=O)CCC1CCCC1 (stereo not given)	–	–	–	–	–	–	·	·
COC(=O)c1ccc2nc(-c3ccco3)c(Cc3ccccc3C(F)(F)F)n2c1	·	–	·	52.1	·	·	24.4	66.4
CCN(CC)CCCNC(=O)CSc1c2c(nc3cc(Cl)ccc13)CCCC2	–	–	–	29.2	–	96.1	39.1	27.6
O=C(/C=C/c1ccccc1)c1cc(Br)ccc(=O)c1O	–	–	–	43.9	–	–	76.2	67.8
COCOCCn1cc(CN2CCS(=O)(=O)N(Cc3ccc(-c4ccc(OC)cc4)cc3)C(C)C2=O)nn1 (stereo not given)	–	–	·	–	–	–	·	·
CCOC(=O)N1CCN(C(=O)C2CCN(C(=O)c3ccccc3C)CC2)CC1	–	–	74	26	–	107	38	91
CCOc1ccccc1NC(=O)c1ccc(C(=O)Nc2ccccc2OCC)nc1	–	–	–	–	–	–	·	·
COc1ccccc1S(=O)(=O)Cc1ccc(C(=O)NC2CC2)o1	–	–	–	–	–	–	·	·
COc1ccc(C2(c3ccc(OC)cc3)NC(=O)N(CC(=O)N(C)C)C2=O)cc1	–	–	–	–	–	–	·	·
CN1CCN(C(=S)c2cn(Cc3ccc(Br)cc3)c3ccccc23)CC1	–	–	–	27.6	–	–	–	–
O=C(C[n+]1cccc(CNC(=O)c2ccc(OC(F)F)cc2)c1)Nc1ccc(SC(F)F)cc1	–	–	–	29	–	–	–	–
CCOC(=O)c1c(C(F)(F)F)cc(-c2ccc(F)cc2)nc1C	–	–	–	–	–	–	·	·
O=C1Cc2ccccc2Sc2c(OCCN3CCCCC3)cccc21	–	–	–	24.8	–	–	–	–
CCOC(=O)N1CCc2c(sc(NC(=O)CCS(=O)(=O)c3ccccc3)c2C(N)=O)C1	–	–	–	30	–	–	24	37
SMILES	CF NFkB block	HIF-2a block	MITF TRPM1 inh	ABHD5-PLIN5 inh	KKLEB tox	Peg3 promoter	ABHD5 PLIN5 conf	HNF4 counter
COc1ccc(CCNC(=O)/C=C/c2ccc3ccccc3n2)cc1OC	–	–	–	25.4	–	–	31.5	18.4
O=C(C=Cc1ccco1)c1ccco1	–	–	–	–	–	–	·	·
COc1ccc(/C=C/C(=O)c2c(O)c(OC)c3occc3c2OC)cc1	–	–	–	49	–	–	79	65
Oc1c(CN2CCCC(C(F)(F)F)C2)cc(Cl)c2ccccc12 (stereo not given)	–	–	–	24	–	–	–	–
COc1cc(C2NC(=O)N(C)C(C)=C2C(=O)OCc2ccccc2)cc(Br)c1O (stereo not given)	–	–	–	–	–	–	·	·
COc1ccc(OC)c(NC(=O)CN2C(=O)CSc3ccc(S(=O)(=O)N4CCCC4)cc32)c1	–	–	–	54	–	–	–	–
COc1ccc(/C=C/C(=O)c2c(C)cc(C)[nH]c2=O)c2ccccc12	–	–	–	–	–	–	·	·
Cc1ccc(C(=O)Nc2ccccc2C(=O)N2CCCCC2C)cc1 (stereo not given)	–	–	–	106	–	–	–	–
N#CCc1c(C#N)c(N)nc(N2CCN(C=O)CC2)c1C#N	–	–	–	23.2	–	–	–	–
Cc1cc(NC(=O)CSc2nnc3ccc(-c4ccc(F)cc4)nn23)no1	–	–	–	–	–	–	·	·
COc1ccc(C(CNC(=O)c2cc(C)on2)N(C)C)cc1 (stereo not given)	–	–	–	–	–	–	·	·
CSc1ncc(Cl)c(C(=O)Nc2ccccc2[N+](=O)[O-])n1	–	–	–	–	–	–	·	·
COc1cc(OC)cc(C(=O)NC(=S)N(Cc2ccccc2)C(C)C)c1	–	–	–	45.4	–	–	69.9	–
O=C(O)c1cc(S(=O)(=O)N2CCCCC2)ccc1N1CCCC1	–	–	–	–	–	–	·	·
Cc1ccc(-c2cc(C(=O)Nc3ccc(S(=O)(=O)N4CC(C)OC(C)C4)cc3)[nH]n2)c(O)c1 (stereo not given)	–	–	–	–	–	–	·	·
COc1ncnc2c1ncn2CCCNCc1ccc2c(c1)OCO2	–	–	·	–	–	–	·	·
O=C(/C=C/c1ccc(NC(=O)c2ccccc2-c2ccccc2C(=O)O)cc1)c1ccccc1	–	–	–	24.1	–	–	59.6	33.9
Cc1cccc2sc(N(CCCN(C)C)C(=O)c3ccc(Cl)s3)nc12	–	–	–	25.3	–	–	–	–

High-throughput results deposited in PubChem by several laboratories.
